Counter-ions that a name gives are not always drawn. ± gives the standard deviation of the averaged measurements.
How the values were obtained:
DLD1 [1] = test: cell viability (CellTiter-Glo) relative to plate median (fraction of plate median); higher = more viable cells; conditions: 10 µM, treatment time 24 h
Procedure, shortened: (§1)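 Kinase inhibitor library compounds were added at a final 10 µM for 24 h to colorectal cancer cells in 384-well plates, 24 h after seeding. The cells stably expressed lentiviral TCF/Wnt firefly luciferase reporters. Firefly luciferase and CellTiterGlo luminescence came from parallel plates, and each well was normalised to its plate median (webcellHTS2, additive, untransformed), averaged over two independent replicates.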

HCT116 [2] = test: as above; conditions: 10 µM; treatment time 24 h; reporter: TCF4/Wnt
Procedure, shortened: as §1

SW480 [3] = test: as above; conditions: 10 µM; treatment time 24 h; reporter: 7TFP
Procedure, shortened: as §1

DLD1 [4] = test: TCF/Wnt firefly luciferase reporter signal relative to plate median (fraction of plate median); higher = higher Wnt reporter signal; conditions: 10 µM, treatment time 24 h
Procedure, shortened: as §1

HCT116 [5] = test: as above; conditions: 10 µM; treatment time 24 h; reporter: TCF4/Wnt
Procedure, shortened: as §1

SW480 [6] = test: as above; conditions: 10 µM; treatment time 24 h; reporter: 7TFP
Procedure, shortened: as §1

Row | SMILES | cell viability (DLD1 [1]; reporter: 7TFP) | cell viability (DLD1 [1]; reporter: TCF4/Wnt) | cell viability (HCT116 [2]) | cell viability (SW480 [3]) | TCF/Wnt firefly luciferase reporter signal (DLD1 [4]; reporter: 7TFP) | TCF/Wnt firefly luciferase reporter signal (DLD1 [4]; reporter: TCF4/Wnt) | TCF/Wnt firefly luciferase reporter signal (HCT116 [5]) | TCF/Wnt firefly luciferase reporter signal (SW480 [6])
1 | Oc1ccc(-c2nc(-c3ccc(F)cc3)c(-c3ccncc3)[nH]2)cc1 | 1.08 ± 0.064 | 1.04 ± 0.014 | 1.14 ± 0.021 | 0.916 ± 0.013 | 0.747 ± 0.27 | 0.85 ± 0.04 | 1.05 ± 0.035 | 0.792 ± 0.15
2 | CCC[C@H](NC(=O)/C(C#N)=C/c1cccc(Br)n1)c1ccccc1 | 0.421 ± 0.17 | 0.532 ± 0.038 | 0.13 ± 0.066 | 0.826 ± 0.11 | 0.0449 ± 0.0065 | 0.0661 ± 0.016 | 0.0353 ± 0.0076 | 0.037 ± 0.0048
3 | FC(F)c1nc2ccccc2n1-c1nc(N2CCOCC2)nc(N2CCOCC2)n1 | 0.82 ± 0.08 | 0.835 ± 0.016 | 0.829 ± 0.042 | 1.065 ± 0.0071 | 0.673 ± 0.019 | 0.891 ± 0.11 | 1.01 ± 0.061 | 1.03 ± 0.17
4 | Cn1cnc2c(F)c(Nc3ccc(Br)cc3Cl)c(C(=O)NOCCO)cc21 [AZD6244 (Selumetinib)] | 1.11 ± 0.042 | 1.08 ± 0.035 | 0.914 ± 0.066 | 1.125 ± 0.0071 | 1.45 ± 0.021 | 1.42 ± 0.16 | 0.99 ± 0.52 | 1.34 ± 0.72
5 | CC[C@H](Nc1ncnc2[nH]cnc12)c1nc2cccc(F)c2c(=O)n1-c1ccccc1 | 1.05 ± 0.14 | 0.999 ± 0.086 | 1.11 ± 0.042 | 0.996 ± 0.02 | 0.977 ± 0.089 | 0.788 ± 0.024 | 0.777 ± 0.3 | 0.751 ± 0.26
6 | CC1(C)CNc2cc(NC(=O)c3cccnc3NCc3ccncc3)ccc21 [Motesanib Diphosphate] | 1.015 ± 0.0071 | 0.978 ± 0.074 | 1.08 ± 0.021 | 0.8805 ± 0.0021 | 1.14 ± 0.12 | 0.952 ± 0.17 | 1.19 ± 0.19 | 0.971 ± 0.11
7 | O=C1NC(=O)/C(=C/c2ccc(-c3ccc(F)cc3O)o2)S1 | 1.09 ± 0.092 | 1.21 ± 0.028 | 1.19 ± 0.092 | 1.04 ± 0.14 | 0.905 ± 0.13 | 1.34 ± 0.47 | 1.7 ± 0.71 | 1.41 ± 0.35
8 | Cc1ccc(NC(=O)c2ccc(CN3CCN(C)CC3)cc2)cc1Nc1nccc(-c2cccnc2)n1 [Imatinib Mesylate] | 0.9835 ± 0.0064 | 0.907 ± 0.17 | 0.91 ± 0.024 | 0.984 ± 0.066 | 2.07 ± 0.14 | 1.51 ± 0.4 | 1.32 ± 0.47 | 1.73 ± 0.15
9 | CC(C)n1nc(-c2ccc3oc(N)nc3c2)c2c(N)ncnc21 | 0.832 ± 0.15 | 0.916 ± 0.016 | 0.624 ± 0.1 | 1.04 ± 0.072 | 0.341 ± 0.062 | 0.509 ± 0.071 | 0.569 ± 0.26 | 0.704 ± 0.15
10 | Fc1cc(-c2cccc3ncc(-c4cnn(C5CCNCC5)c4)nc23)cc(F)c1CN1CCOCC1 | 0.974 ± 0.14 | 0.981 ± 0.055 | 1.01 ± 0.055 | 1.05 ± 0.12 | 1.04 ± 0.19 | 1.02 ± 0.089 | 0.967 ± 0.076 | 1.52
11 | CCN(CC)CCNC(=O)c1c(C)[nH]c(/C=C2\C(=O)Nc3ccc(F)cc32)c1C [Sunitinib Malate (Sutent)] | 0.867 ± 0.1 | 0.9685 ± 0.0035 | 0.659 ± 0.31 | 1.02 ± 0.15 | 0.939 ± 0.051 | 0.87 ± 0.18 | 0.605 ± 0.33 | 1.14 ± 0.21

— the supplement of paper PMC6522484
